# A selection: hits, their analogues and other compounds. The true share with any hit is near 2.4%.
# D2 ag-1 = agonists of human D2 dopamine receptor (beta-arrestin); DiscoveRx PathHunter D2 beta-arrestin, luminescence, 90 min; 100% = 57 uM dopamine signal; activation, % (test concentration not listed); actives 0.084% (n = 360,000); AID 624465; in the data active = activation above about 40%; inconclusive = between about 15% and that limit
# Target sequence (P14416 whole entry, looked up): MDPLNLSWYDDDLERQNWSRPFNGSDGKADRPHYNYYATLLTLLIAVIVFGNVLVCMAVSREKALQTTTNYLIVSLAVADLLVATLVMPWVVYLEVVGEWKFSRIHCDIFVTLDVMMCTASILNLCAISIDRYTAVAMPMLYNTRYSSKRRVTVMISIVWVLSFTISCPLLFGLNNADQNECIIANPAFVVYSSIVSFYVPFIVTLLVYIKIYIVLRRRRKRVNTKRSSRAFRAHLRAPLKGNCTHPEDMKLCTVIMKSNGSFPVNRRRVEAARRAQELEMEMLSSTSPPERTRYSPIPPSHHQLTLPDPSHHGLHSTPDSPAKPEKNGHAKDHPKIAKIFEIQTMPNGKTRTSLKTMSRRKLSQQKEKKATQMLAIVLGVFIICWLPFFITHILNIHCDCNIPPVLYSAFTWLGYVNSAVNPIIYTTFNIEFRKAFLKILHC
#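 Agonist mode: compounds alone added to overnight-plated D2 PathHunter cells for 90 min at 37 C, with 57 uM final dopamine (EC100) defining full response. Beta-arrestin recruitment detected by chemiluminescent reagent, read after 1 h at ambient temperature.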
# D2 antag = antagonizes the human D2 dopamine receptor; P14416; HEK293 TREx D2 cells, calcium flux, dopamine EC80; inhibition, % at 10 µM; actives 2% (n = 340,000); AID 485344; in the data active = inhibition above about 30%; inactive = below that, where a call was filed
#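 Tetracycline-induced HEK293 TREx cells expressing D2 receptor forced-coupled to calcium signalling, loaded with no-wash calcium dye. Compounds added and calcium flux read 180 s, then dopamine added at EC80 and read a further 180 s.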
# D2 PAM-1 = human D2 receptor positive allosteric modulation. DiscoveRx D2 beta-arrestin cells, luminescence, 90 min; 100% = 57 uM dopamine signal. potentiation, % (no concentration beside the values). actives 0.23% (n = 360,000). P14416; in the data active = potentiation above about 50%; inconclusive = mostly about 30% to 49%
#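 PathHunter beta-arrestin assay in DiscoveRx D2 cells. Compounds were added with an EC20 of dopamine (50 nM final) for 90 min at 37 deg C. Luminescence was read 1 h after detection reagent, with 57 uM dopamine as the EC100 control.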
# D2 ag-2 = activates the human D2 dopamine receptor; P14416; activation, % at 2 µM; actives 0.53% (n = 340,000); HEK293 T-REx D2 cells, calcium flux agonist mode;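 active = activation over 3 SD above normal in the single-dose calcium agonist read, cut at about 30% in these data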
#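 Tetracycline-induced HEK293 T-REx cells with force-coupled D2 receptor, plated overnight at 30 C, loaded with no-wash calcium dye. After a 10 s baseline, compound was pin-added and calcium flux read kinetically for 180 s; calcium rises flagged agonists.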
# D2 PAM-2 = positively modulates the human D2 dopamine receptor allosterically; P14416; actives 0.34% (n = 340,000); HEK293 T-REx D2, calcium flux, EC20 dopamine potentiation; potentiation, % at 10 µM; AID 485347;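 active = potentiation over 3 SD above the plate norm, cut at about 30% in these data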
#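 Tetracycline-induced Hek293 Trex D2 cells, force-coupled to calcium, loaded with no-wash calcium dye. Compound added with 180 s kinetic read for agonism, then EC20 dopamine and a further 180 s read for potentiation.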
# D3 arrestin ag = confirmation of human D3 dopamine receptor agonists, beta-arrestin; shares compounds with D2 ag-2; DiscoveRx D3 beta-arrestin cells, luminescence, 90 min; Potency, µM (highest dose often 76.9 µM), actives largely listed as activators; actives 4% (n = 2,300); AID 720506; note: nearly all actives have a fitted effect of over 70% in size
# D2 ag-3 = activates human D2 dopamine receptor in D3 counterscreen. shares compounds with D2 ag-2. DiscoveRx PathHunter D2 beta-arrestin, luminescence, 90 min; response scale: percent relative to full dopamine signal. Potency, µM (doses to about 76.9 µM), actives largely listed as activators. actives 5.9% (n = 2,300); note: nearly all actives have a fitted effect of over 70% in size
# A number is an active result; n = inactive; u = inconclusive; x = no result given. Unless noted, calls come from the whole dose curve; as a rule, active = well fitted activation curve with a large enough effect; inconclusive = small, poorly fitted or top-dose-only effect; inactive = flat fitted curve, though single readings scatter.
SMILES,D2 ag-1,D2 antag,D2 PAM-1,D2 ag-2,D2 PAM-2,D3 arrestin ag,D2 ag-3
CCOc1ccc(NC(=O)CC2C(=O)N(c3ccccc3)C(=O)N2CCc2sccc2C)cc1 (stereo not given),x,x,x,n,n,x,x
Cc1oc(-c2cccc(Cl)c2)nc1CSc1nc2c(c(=O)[nH]1)CCC2,n,n,n,n,n,x,x
O=C(OCCc1cc2ccccc2c(=O)o1)c1ccc(C(F)(F)F)cc1,n,n,n,n,n,n,n
COc1ccccc1N1CCN(CCCNC(=O)Nc2ccccc2)CC1,u,101,n,87,n,n,n
Nc1c2c(nc3ccn(-c4ccccc4)c(=O)c13)CCCCC2,n,n,n,n,n,x,x
COc1ccc(OC)c(-n2c(CN3CCC(C(N)=O)CC3)nc3ccccc3c2=O)c1,n,n,n,57,n,n,n
CN1CCN(C(CNC(=O)c2cccc(F)c2)c2ccc3c(c2)OCO3)CC1 (stereo not given),x,x,x,n,n,x,x
Cn1c2c(c(=O)n(C)c1=O)C(C(F)(F)F)(C(F)(F)F)N=C(c1ccc(Cl)cc1)N2,n,n,u,n,n,u,n
CCc1nnc(NC(=O)CSc2nnc(Cc3ccccc3)o2)s1,n,n,n,n,n,x,x
O=C(NCc1ccc(F)cc1)c1ccc2c(c1)nnn2C1CCCC1,x,x,x,n,n,x,x
C=CCC(C(=O)Oc1c(C(C)(C)C)cc(C)cc1C(C)(C)C)c1ccccc1 (stereo not given),n,n,n,n,n,n,n
Cc1cccc(NC(=O)Cn2nnc(C(=O)NCc3cccs3)c2N)c1,x,x,x,n,n,x,x
CN1C(=O)N(CC(=O)N2CCN(c3ncccn3)CC2)C(=O)C12CCCCC2,n,n,n,n,n,x,x
COc1ccc(NC(=O)COC(C)=O)cc1Cl,n,n,n,n,n,x,x
Cn1nnnc1Sc1ncnc2scc(-c3ccc(F)cc3)c12,n,x,n,x,x,n,n
COc1ccc(CN2CCN(c3ccccn3)CC2)c(OC)c1C,n,x,n,x,x,n,u
CC[n+]1c(/C=C/C=C/N(C(C)=O)c2ccccc2)sc2cc(OC)ccc21,n,n,n,73,n,n,u
CCS(=O)(=O)N1CCc2cc(C(=O)NCc3ccccc3Cl)ccc21,x,x,x,n,n,x,x
COc1ccc(C(=O)Nc2ccc(C(F)(F)F)n(C)c2=O)cc1,n,n,n,n,n,x,x
CCOc1ccc(Br)cc1S(=O)(=O)NC1CC(C)(C)NC(C)(C)C1,n,n,n,n,n,n,n
CCn1cc(CN2CCC(C(=O)Nc3ccc(Oc4cccnc4)cc3)CC2)c(C)n1,n,n,n,n,n,x,x
O=C(Nc1ccon1)c1nc[nH]c1C(=O)N1CCc2ccccc2C1,n,n,n,n,n,n,n
CC1CCC(=NNC(=O)Cc2cccn2C)CC1 (stereo not given),n,n,n,n,n,x,x
Cc1ccc(C(=O)N2CCN(Cc3ccc4c(c3)OCO4)CC2)o1,n,x,n,x,x,n,n
Cc1cccc(OCC(=O)Nc2ccccc2OCc2cc(=O)n3cc(C)ccc3n2)c1,x,x,x,n,n,x,x
SMILES,D2 ag-1,D2 antag,D2 PAM-1,D2 ag-2,D2 PAM-2,D3 arrestin ag,D2 ag-3
CC(=O)c1sc2c(c1C)c(=O)n(-c1ccc(Cl)cc1)c(=O)n2Cc1cc(=O)n2cc(Cl)ccc2n1,x,x,x,n,n,x,x
Nc1[nH]n2c(=O)c3c(nc2c1N=Nc1ccc(Cl)cc1)CCCC3,n,n,n,n,n,x,x
CC(C)c1ccc(NC(=O)CCCc2nc(-c3ccc(Cl)cc3)no2)cc1,x,x,x,n,n,x,x
COc1ccc(OC)c(C(=O)NC(CC(N)=O)c2ccc(N3CCN(c4ccccc4)CC3)c([N+](=O)[O-])c2)c1 (stereo not given),n,n,n,n,n,x,x
Cc1ccc2[nH]c3c(c2c1)CNCC3,n,n,n,n,n,x,x
CN1CCN(Cc2cccc(Oc3ccccc3)c2)CC1,n,n,n,n,n,x,x
COc1ccccc1CN(C)C(=O)CN1CCN(C(=O)c2cccs2)CC1,n,n,n,72,n,n,u
Cc1onc(-c2ccccc2)c1C(=O)NNC(=S)NC(=O)c1ccc(Br)cc1,n,36,n,46,n,n,n
CCc1cc2ccc(C)cc2nc1SCC(=O)c1ccc(NC(C)=O)cc1,n,n,n,n,n,x,x
c1nc(N2CCN(Cc3ccc4c(c3)OCO4)CC2)c2[nH]cnc2n1,n,x,81,x,x,n,2.8µM
CCc1ccc(NC(=O)COC(=O)CCCC2=NS(=O)(=O)c3ccccc3N2)cc1,n,n,n,n,n,x,x
COc1ccccc1OCCNC(=O)CCNC(=O)c1ccccc1OC,n,n,n,n,n,n,n
CCOC(=O)C1CCN(Cc2cccc(Oc3ccc(Cl)cc3)c2)CC1,u,71.7,n,62.0,n,u,39.8µM
O=C(c1ccccc1OC(F)F)N1CCN(S(=O)(=O)c2ccc3c(c2)OCCCO3)CC1,n,n,n,n,n,n,n
COc1cccc(CN(C)C(=O)c2cccc(S(=O)(=O)N3CCN(Cc4ccccc4)CC3)c2)c1OC,n,n,n,n,n,n,n
Clc1cccc(CN2CCN(c3ncccn3)CC2)c1Cl,u,61,n,69,n,n,50µM
Cc1cc(C)nc(/N=C(\N)Nc2ccc([N+](=O)[O-])cc2)n1,n,37,n,n,n,n,n
CCOc1ccc(/C=N/NC(=O)C(OC)c2ccccc2)cc1 (stereo not given),n,n,n,n,n,x,x
COc1ccc(C)cc1NC(=O)CCN1CCN(c2ccccc2)CC1,u,81.7,n,78.9,n,u,u
Cc1ccc(N2CCN(C(=O)c3cnn(-c4ccc(F)cc4F)c3C3CCN(C(=O)OC(C)(C)C)CC3)CC2)c(C)c1,x,x,x,n,n,x,x
Cc1ccc(C)c(-n2c(CCC(=O)O)ccc2-c2ccc(Cl)cc2)c1,x,x,x,n,n,x,x
Cc1cccn2c(=O)cc(COc3cccc(NC(=O)c4ccccc4F)c3)nc12,x,x,x,n,n,x,x
O=c1oc2c(CN3CCOCC3)c(O)ccc2cc1-c1ccc(Cl)cc1,x,x,x,n,n,x,x
COc1ccc(NC(=O)c2cc(C3CCCCN3C(=O)c3cc(C(C)(C)C)nn3C)on2)c(C)c1 (stereo not given),n,x,n,x,x,x,x
CCCCc1ccc(N/C(N)=N/c2nc(C)cc(C)n2)cc1,u,43,n,56,n,u,u
CC(=O)Nc1ccc(OCC(O)CN2CCN(c3ccc(F)cc3)CC2)cc1 (stereo not given),n,44.6,n,68.9,n,n,n

# Compound activity: PubChem, National Center for Advancing Translational Sciences (NCATS)
